Compounds with a hit are over-represented: about 3.6% of the library has one in this group of screens.
Autofluor counter: compound fluorescence in toxin protease inhibitor counterscreen | compound autofluorescence counterscreen, microsphere flow cytometry; stronger effect = higher value | 360,000 tested, 3.1% active | fluorescence intensity (test concentration not listed) | AID 624483; in the data active = fluorescence intensity above about 16000; inconclusive = no clear call, values can overlap the other calls
BoNT-F LC inh: blocks Botulinum neurotoxin F light chain protease. AID 588497. inhibition, % at 10 µM. Multiplex microsphere protease cleavage assay, flow cytometry. 360,000 tested, 0.22% active; in the data active = inhibition above about 35%, passing the limit was not always enough; inconclusive = no clear call, values can overlap the other calls
BoNT-A LC inh2: inhibitors of Botulinum neurotoxin A light chain protease | 360,000 tested, 0.17% active | multiplex microsphere protease substrate cleavage, flow cytometry | inhibition, % at 10 µM | AID 588499
MazEF act: increases E. coli MazEF RNase cleavage of RNA | P0AE70 | FAM/BHQ RNA-DNA oligo cleavage fluorescence, 5 h | activation, % at 20 µM | 350,000 tested, 0.32% active | AID 504720; in the data active = activation above about 50%
Target sequence (P0AE70 whole entry, looked up): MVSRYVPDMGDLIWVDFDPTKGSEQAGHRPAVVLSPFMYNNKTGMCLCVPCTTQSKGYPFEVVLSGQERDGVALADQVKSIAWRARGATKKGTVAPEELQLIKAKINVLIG
Anthrax LF prot: inhibitors of Bacillus anthracis lethal factor protease | 360,000 tested, 0.12% active | AID 588501 | multiplex microsphere protease cleavage assay, LF | P15917 | inhibition, % at 10 µM
Hits are given with their value; i = inactive; ? = inconclusive; nt = not tested or not shown; + = active, no number. Cut-off read from the data, not from the text of the source, unless noted: active = inhibition above about 30%; inconclusive = no clear call, values can overlap the other calls; inactive = below that.

SMILES	Autofluor counter	BoNT-F LC inh	BoNT-A LC inh2	MazEF act	Anthrax LF prot
O=C(CCNC(=O)N1CC(=O)Nc2ccccc21)NCc1ccc(Cl)cc1	i	i	i	i	i
O=C(Nc1cnn(Cc2ccc(Cl)cc2)c1)c1cnccn1	19189	i	i	i	i
O=C(O)c1ncc(-c2ccccc2)cn1	17752	i	i	i	i
Cc1ccc(C(=O)NC(=S)/C=C2\N(C)c3ccccc3C2(C)C)cc1	i	i	42.1	i	i
O=P(Cc1ccccc1O)(c1ccccc1)c1ccccc1	i	i	i	i	i
COc1cc(OC)c(C2=NOC(C(=O)NCCc3ccccc3)C2)cc1Cl (stereo not given)	23621	i	i	i	i
COc1ccc(C(=O)/C=C/c2ccsc2)cc1CSCC(=O)O	?	i	i	i	i
C#CC(=O)CC1(CN(Cc2ccccc2)C(=O)OC(C)(C)C)CCCCC1	i	i	i	i	i
COCCCN(C(=O)Cc1ccc(S(=O)(=O)N2CCOCC2)s1)c1c(N)n(Cc2ccccc2)c(=O)[nH]c1=O	i	i	i	i	i
COc1ccc(OCCCC(=O)Nc2ccc(S(=O)(=O)N3CCOCC3)cc2)cc1	i	i	i	i	i
CCOC(=O)n1c(=O)oc2cc(S(=O)(=O)N3CCCCC3)ccc21	23136	i	i	i	i
Cc1ccc(NC(=O)c2sccc2C)nc1	i	i	i	i	i
CN(C)c1ccc(CNn2cnnc2SCc2ccc(F)cc2)cc1	i	i	i	i	i
Cc1cnc(NC(=O)Cc2cccs2)s1	i	i	i	i	i
Cc1cc(NC(=O)CSc2nc3ccccc3c(=O)n2CCCC(=O)NCc2ccccc2)n[nH]1	16651	i	i	i	i
Nc1ccn([C@@H]2O[C@H](C(=O)N3CCN(Cc4ccccn4)CC3)[C@@H](O)[C@H]2O)c(=O)n1	i	i	i	nt	i
Oc1cc2ccccc2cc1-c1n[nH]c(=S)n1Cc1ccco1	i	i	i	i	i
COC(=O)Cn1cc(/C=C2\C(=O)NC(=O)N(c3ccc(OC)cc3)C2=O)c2ccccc21	i	i	i	111.1	i
COc1ccc(C)cc1-n1nnnc1SCC(=O)N1CCC(C(=O)Nc2nccs2)CC1	23303	i	?	i	i
Cc1cccc(C)c1Cn1c(C)c(C(=O)NCCC#N)sc1=O	i	i	i	nt	i
COc1ccccc1S(=O)(=O)N(C)C[C@H]1OCc2cn(nn2)CCCC(=O)N([C@H](C)CO)C[C@@H]1C	i	i	i	i	i
COCCN1C(=O)N[C@@H](c2ccco2)C(C(=O)OC)=C1C	i	i	i	i	i
Cc1ccc(-c2nnn(CC(=O)N(Cc3ccco3)C(C(=O)NC(C)(C)C)c3cccs3)n2)o1 (stereo not given)	22756	i	i	i	i
Nc1nc2ccc(Cl)cc2cc1C(=O)NCCc1c[nH]c2ccccc12	i	i	i	nt	i
N#CC1=C(SCc2ccccc2)NC(=O)CC1c1ccco1 (stereo not given)	20548	i	i	i	i
SMILES	Autofluor counter	BoNT-F LC inh	BoNT-A LC inh2	MazEF act	Anthrax LF prot
O=C(COC(=O)c1ccc(Br)o1)NCC1CCCO1 (stereo not given)	21346	i	i	i	i
CCc1ccc([C@@H]2C[C@H]3[C@@H](CN2S(=O)(=O)c2ccc(C)cc2)C(=O)C[C@@H](c2ccccc2)N3S(=O)(=O)c2ccc(C)cc2)cc1	i	i	i	i	i
COc1ccc(NC(=O)CSCC(=O)N(C)CC(=O)Nc2cccc3ccccc23)cc1	nt	nt	nt	i	nt
O=C(CCN=C1NS(=O)(=O)c2ccccc21)OCc1c(F)c(F)c(F)c(F)c1F	i	i	i	i	i
CCc1nnc(NC(=O)c2ccc3c(c2)C(=O)N(CC)C3=O)s1	23383	i	i	i	i
Cc1cc(C(=O)N2CCCCCC2)cs1	23371	i	i	i	i
CSCCC(NC(=O)c1cccc(C)c1)C(=O)NCc1cccs1 (stereo not given)	i	i	i	i	i
Fc1ccc(-c2n[nH]c(=S)n2Cc2ccccc2)cc1	i	i	i	i	i
C=CCOc1ccc(NC(=O)C(=O)NCCCn2ccnc2)cc1	19499	i	i	i	i
Oc1ccccc1-c1nc(NCc2ccco2)c2ccccc2n1	?	?	i	120	i
COc1ccc2c(c1)c1nc3ccccc3nc1n2CCn1c(=O)oc2ccccc21	16506	i	i	i	i
COc1cccc(CNc2ccc(Br)cn2)c1O	24305	i	?	i	i

Assay outcomes (PubChem)
